# Results reported in PubChem BioAssay.
# Molecular target: Pro-neuregulin-1, membrane-bound isoform (Homo sapiens) (UniProt Q02297)
# Test: NRG1 binders on small-molecule microarrays, primary screen, psychiatric disease protein project, biochemical, small-molecule microarray, fluorescence 635/667 (AID 1075);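 further: score combines 667 nm spot fluorescence with signal to noise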
# Details: NRG1 binding, 635 nm fluorescence, higher = more signal
# Pro-neuregulin-1, membrane-bound isoform (Homo sapiens), sequence (Q02297 whole entry, looked up, canonical isoform): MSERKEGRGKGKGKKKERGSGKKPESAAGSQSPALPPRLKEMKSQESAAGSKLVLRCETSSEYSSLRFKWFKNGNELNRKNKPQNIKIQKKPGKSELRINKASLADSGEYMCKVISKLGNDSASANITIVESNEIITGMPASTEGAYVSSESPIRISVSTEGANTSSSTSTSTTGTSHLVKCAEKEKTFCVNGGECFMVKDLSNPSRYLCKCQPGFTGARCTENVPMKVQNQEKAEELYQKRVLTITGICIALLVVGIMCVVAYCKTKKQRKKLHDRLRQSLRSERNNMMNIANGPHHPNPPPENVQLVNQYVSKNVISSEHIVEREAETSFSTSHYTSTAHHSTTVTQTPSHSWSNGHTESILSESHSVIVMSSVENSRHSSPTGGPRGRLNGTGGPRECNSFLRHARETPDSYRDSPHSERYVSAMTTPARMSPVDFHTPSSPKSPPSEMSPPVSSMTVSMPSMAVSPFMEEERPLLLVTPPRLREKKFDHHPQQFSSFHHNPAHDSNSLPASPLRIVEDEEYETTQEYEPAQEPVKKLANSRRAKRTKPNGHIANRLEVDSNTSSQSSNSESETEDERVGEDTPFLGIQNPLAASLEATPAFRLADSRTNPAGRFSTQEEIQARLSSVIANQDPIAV
row,Structure (SMILES),composite z-score
1,Cc1ccc(C2CC=C(C(=O)O)CN2S(=O)(=O)c2ccc(C)cc2)cc1 (stereo unspecified),1.97
2,COc1ccc([Si](C)(C)[C@H]2[C@H](CC(=O)N3CCC[C@H]3CO)O[C@@]3(C(=O)N(Cc4cccc(N5C(=O)COc6ccccc65)c4)c4ccccc43)[C@@H]2C)cc1,0.563
3,CC(CCN1CCc2nc(-c3ccccc3)c(-c3ccccc3)cc2C1)=NOC[C@@H](C)[C@H](OCc1ccccc1)C(C)C,0.0189
4,CN1C(=O)C2C(C1=O)C1C=C(CCCO)C2C(c2ccc(CN3CCCC3)cc2)N1C (stereo unspecified),0.0016
5,CCc1cc2c(nc1CC)CCN(CCC(C)=NO[C@@H](C)c1cc(-c3c(C)cc(C)cc3C)no1)C2,0.191
6,CS(=O)(=O)CCOC(=O)C1=CC(CCCO)=CC(c2cccs2)N(Cc2cccc(OC(F)(F)F)c2)C=C1C(=O)OCCS(C)(=O)=O (stereo unspecified),1.8
7,O=C1CCCC=C1C(O)CCOCc1ccccc1 (stereo unspecified),-0.573
8,CC(C)=CCCC(C)=CCON=C1[C@H]2CCn3c(=O)n(Cc4cc5c(cc4Cl)OCO5)c(=O)n3[C@H]2[C@H](O)[C@@H]2O[C@H]12,0.0535
9,O=C1C2=CC[C@H]3C(=O)N(Cc4ccc5c(c4)OCO5)C(=O)[C@H]3[C@H]2[C@H](O)[C@@H]2O[C@H]12,-0.149
10,CO[C@@H]1COC(=O)CC=C[C@@H](C)[C@@H]2C=C[C@H](O)[C@@H](COC(=O)[C@H](C)NC(=O)CC=C[C@H]1C)O2,-0.497
11,COCCOC(=O)N1C(=O)[C@@]2(c3cc(C#CC4(O)CCCCCC4)ccc31)[C@H](c1ccc(OCCO)cc1)N1[C@H](c3ccccc3)[C@H](c3ccccc3)OC(=O)[C@H]1[C@@H]2C(=O)NC[C@H](O)c1ccccc1,1.55
12,CCCCC(=C=CC[C@H](O)c1ccccc1OCCO)C[C@H](O)COCc1ccccc1,0.716
13,C[C@@H]1C=CCC(=O)OC[C@H](C)C(=O)N2CCC[C@H]2C(=O)OC1,-0.824
14,CC(C)c1ccc(NN2C(C(O)c3ccc4c(c3)OCO4)C=CC3C(=O)N(c4ccccc4)C(=O)C32)cc1 (stereo unspecified),1.82
15,COc1ccc(COC(=O)NN=C2C[C@@H](O)[C@@H](O)[C@@H]3[C@@H]4C(=O)N(c5ccc(F)cc5F)C(=O)[C@@H]4CC[C@@H]23)cc1,0.0565
16,C=C(/C(=C/C[C@@H](OC(=O)c1ccncc1)c1ccc(OCCO)cc1)c1cnc2ccccc2c1)C(C)C,0.562
17,Cn1c(=O)n2n(c1=O)[C@H]1[C@H](O)[C@@H]3O[C@@H]3C(=NOC[C@@H](O)COCc3ccco3)[C@H]1CC2,-0.218
18,CCOC(=O)CCN1C(=O)[C@H]2[C@H]3[C@H](O)[C@H](O)CC(=NNC(=O)OCc4ccc(OC)cc4)[C@@H]3CC[C@H]2C1=O,0.863

row,Structure (SMILES),composite z-score
1,CCCNC(=O)OC[C@H]1O[C@H](CCON=CC[C@@H]2C=C[C@H](OC(C)=O)[C@@H](COC(C)=O)O2)C=C[C@@H]1Oc1ccc(OC)cc1,-0.367
2,COC(=O)[C@H](C)NC(=O)CCC1CC(OC(=O)NCc2cccc3ccccc23)CC2(CCCC(COC(=O)NCCc3ccc(Cl)cc3)O2)O1 (stereo partly specified),0.567
3,COc1ccc(O[C@H]2C=C[C@@H](c3ccccc3)O[C@@H]2COC(=O)CCC(C)=NO[C@@H](C)c2cc(-c3c(C)cc(C)cc3C)no2)cc1,-0.524
4,CN(C)C(=O)[C@@]1(Cc2ccccc2)N=C(c2ccc(OCCCO)cc2)O[C@H]1c1ccccc1CN=[N+]=[N-],1.96
5,COc1ccc(OC[C@H]2Cc3c(-c4ccccc4)nc4c(c3CO2)CN(CCOc2ccccc2)CC4)cc1,0.679
6,COC(=O)C1=C(C)N(Cc2ccccc2)[C@]23O[C@](C(=O)OC)(C(=O)N2[C@@H]1c1ccccc1)[C@H]1CCOC(=O)[C@H]13,-0.146
7,COC(=O)CC=C[C@@H](C)[C@@H](C=NO[C@@H](C)c1cc(-c2c(C)cc(C)cc2C)no1)OC,-0.674
8,COc1ccc(O[C@H]2C=C[C@@H](c3ccccc3)O[C@@H]2COC(=O)CCC(C)=NO[C@H](C)c2cn([C@@H]3COC[C@H]3O)nn2)cc1,0.489
9,CC(C)=NOCc1cccc(-c2cc(-c3ccccc3)no2)c1,0.205
10,CCCNC(=O)OC[C@H]1O[C@H](CCON=C2[C@H]3CCn4c(=O)n(-c5ccccc5)c(=O)n4[C@H]3[C@H](O)[C@@H]3O[C@H]23)C=C[C@@H]1Oc1ccc(OC)cc1,-0.248
11,CC[C@@H](c1ccccc1)n1c(=O)n2n(c1=O)[C@H]1[C@H](O)[C@@H]3O[C@@H]3C(=NOCC(C)C)[C@H]1CC2,-0.0258
12,COC(=O)C1=C(C)[C@@H](O)[C@@H](C)[C@H](c2c(OC)c(OC)c(C)c(OC)c2OC)O1,-0.412
13,CC(C)C[C@@H]1NC(=O)[C@H]2C[C@@H](C(=O)O)[C@@H](c3ccc(O)cc3)N2C1=O,1.47
14,CC(=O)OC[C@H]1O[C@@H](ON=C[C@@H](C)[C@H](OCc2ccccc2)C(C)C)[C@H](OC(C)=O)[C@@H](OC(C)=O)[C@@H]1OC(C)=O,-0.927
15,COc1ccc(O[C@@H]2[C@H](O)CO[C@H]2C=CC#Cc2ccccc2)cc1,0.068
16,CCN1C(=O)[C@H]2[C@H]3[C@H](O)[C@H](O)CC(=NOC[C@@H](C)[C@H](OCc4ccccc4)C(C)C)[C@@H]3CC[C@H]2C1=O,1.24
17,COC(=O)[C@]1(CO)N=C(c2ccc(OCCCO)cc2)O[C@@H]1c1ccccc1N=[N+]=[N-],1.25
18,CCCCCN1CC=CC23O[C@@H]4C=CCOC(=O)[C@@H]4[C@H]2C(=O)N(CCCCCCO)[C@@H]3C1=O (stereo partly specified),2.35
